Where a name gives a salt, the structure may show the parent alone. ± gives the uncertainty stated by the source.
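Also: viable cell number estimated from Alamar Blue fluorescence read at 560/90, part of a single-dose primary screen of an FDA-approved drug library.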

The assay deals with U87. Nature of the assay: cell viability relative to vehicle control; higher = less growth inhibition (less active). The following applies: 10 µM; 72 h.
As for `CNC1CC(c2ccc(Cl)c(Cl)c2)c2ccccc21` (configuration not stated) [Indatraline], the cell viability – broadly, a read-out of living cells in per cent, often relative to untreated cells – stood at 99.93 ± 0.57%.
As for `C[N+]1(C)CCN(c2ccccc2)CC1`, the cell viability came out at 96.62 ± 0.74%.
`CCCN1C[C@H](CSC)C[C@@H]2c3cccc4[nH]cc(c34)C[C@H]21` [Pergolide]: the cell viability stood at 109.4 ± 1%.
For `COc1ccc2c(c1)[C@]13CCCC[C@@H]1[C@H](C2)N(C)CC3` [d-3-Methoxy-N-methylmorphinan hydrobromide] the value was 103 ± 1.2%; for `COC(=O)N1CCN(C(=O)Cc2ccc(Cl)c(Cl)c2)C(CN2CCCC2)C1` (configuration not stated), 105 ± 2.6%; for `CNC1=Nc2ccc(Cl)cc2C(c2ccccc2)=[N+]([O-])C1`, 104 ± 1.7%.
Consider `Oc1cc2c(cc1O)[C@H]1c3ccccc3CN[C@@H]1CC2`, for which the cell viability was determined as 109 ± 1.4%.
Consider `Cc1ncc2n1-c1ccc(Cl)cc1C(c1ccccc1F)=NC2`, for which the cell viability is 102.2 ± 0.87%.
As for `CCCCCCCCCOc1ccc2[nH]cc(CCN)c2c1` [5-Nonyloxytryptamine], the cell viability amounted to 37.1 ± 1.2%.
Take `Oc1ccc2c3c1O[C@H]1[C@@H](O)CC[C@@]4(O)[C@@H](C2)N(CC2CCC2)CC[C@]314` [Nalbuphine]: the cell viability amounted to 99.2 ± 7.3%.
Turning to `c1ccc2c3c([nH]c2c1)CNCC3`, the cell viability was found to be 104 ± 1.1%.
Regarding `C[C@]12CC[C@H](O)CC1=CC[C@@H]1[C@@H]2CC[C@]2(C)C(=O)CC[C@@H]12`, the cell viability turned out to be 116 ± 9.3%.
On to `COc1ccc(CCN)cc1OC` [Homoveratrylamine], for which the cell viability was 104 ± 1.1%.
For `CN1C(=O)CN=C(c2ccccc2)c2cc([N+](=O)[O-])ccc21` [Nimetazepam] the value was 108 ± 2.6%.
As for `O=C(O)C(Cl)Cl`, the cell viability amounted to 101 ± 1.6%.
For `OC1CCCCC1N1CCC(c2ccccc2)CC1` (configuration not stated) the value was 95 ± 2.2%; for `Cc1nnc2n1-c1ccc(Cl)cc1C(c1ccccc1)=NC2` [Alprazolam], 89.23 ± 0.4%.
